{"source": "the supplement of paper PMC9262897", "about": "“Low-cost anti-mycobacterial drug discovery using engineered E. coli” (Nature Communications, 2022)", "note": "Structures can show the parent of a compound that is named as a salt. ± gives the standard deviation of the averaged measurements."}
{"tested_on": "E. coli TESEC Alr+ wild-type control", "assay": "growth (OD600 after 10 h); higher = more growth (less inhibition)", "conditions": "compound 0.1 mM; raw OD600 reference: median of DMSO wells 0.49, cell-free background 0.052", "method": "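TESEC Mtb Alr E. coli (ΔaraC ΔtolC ΔentC Δalr ΔdadX, arabinose-inducible Mtb Alr) or the Alr+ wild-type control strain, grown in defined M9-fructose medium without D-alanine in 96-well plates with Prestwick library compounds at 0.1 mM and 1% DMSO. Low Alr induction is 0.1 µM arabinose and high induction is 10 mM arabinose.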"}
{"molecule": "CC(C)NCC(O)c1cc(O)cc(O)c1", "note": "(stereo not given) [Metaproterenol sulfate, orciprenaline sulfate]", "growth": "0.635 ± 0.09"}
{"molecule": "CC(CN(C)C)C(C)(O)Cc1ccc(Cl)cc1", "note": "(stereo not given) [Clobutinol hydrochloride]", "growth": "0.588 ± 0.083"}
{"molecule": "C=C1c2cccc(O)c2C(O)=C2C(=O)[C@]3(O)C(O)=C(C(N)=O)C(=O)[C@@H](N(C)C)[C@@H]3[C@@H](O)[C@H]12", "note": "[Methacycline hydrochloride]", "growth": "0.0598 ± 0.0011"}
{"molecule": "CNCCC=C1c2ccccc2C=Cc2ccccc21", "note": "[Norcyclobenzaprine]", "growth": "0.514 ± 0.015"}
{"molecule": "CC(C)(C)CC(C)(C)c1ccc(OCCOCC[N+](C)(C)Cc2ccccc2)cc1", "note": "[Benzethonium chloride]", "growth": "0.04753 ± 0.00035"}
{"molecule": "CCCCOc1ccc(CC(=O)NO)cc1", "note": "[Bufexamac]", "growth": "0.437 ± 0.031"}
{"molecule": "CN(C)[C@@H]1C(=O)C(C(N)=O)=C(O)[C@@]2(O)C(=O)C3=C(O)c4c(O)ccc(Cl)c4[C@@H](O)[C@H]3C[C@@H]12", "note": "[Demeclocycline hydrochloride]", "growth": "0.05087 ± 0.00038"}
{"molecule": "N[C@@H](C(=O)N[C@@H]1C(=O)N2C(C(=O)O)=C(Cl)CC[C@H]12)c1ccccc1", "note": "[Loracarbef]", "growth": "0.529 ± 0.067"}
{"molecule": "NC[C@@H]1O[C@@H](O[C@H]2[C@H](O)[C@@H](O[C@H]3O[C@H](CO)[C@@H](O)[C@H](N)[C@H]3O)[C@H](N)C[C@@H]2N)[C@@H](O)[C@H](O)[C@H]1O", "note": "[Kanamycin A sulfate]", "growth": "0.495 ± 0.032"}
{"molecule": "CC(C)(S)C(N)C(=O)O", "note": "(racemic) [D,L-Penicillamine]", "growth": "0.437 ± 0.0091"}
{"molecule": "Cc1onc(-c2ccccc2)c1-c1ccc(S(N)(=O)=O)cc1", "note": "[Valdecoxib]", "growth": "0.388 ± 0.027"}
{"molecule": "CC(C)NCC(O)COc1ccc(COCCOC(C)C)cc1", "note": "(stereo not given) [Bisoprolol fumarate]", "growth": "0.448 ± 0.022"}
{"molecule": "CC(C)NCC(O)c1ccc(O)c(O)c1", "note": "(single isomer, unassigned; (-)) [(-)-Isoproterenol hydrochloride]", "growth": "0.539 ± 0.066"}
{"molecule": "Nc1ccn([C@@H]2O[C@H](CO)[C@@H](O)[C@@H]2O)c(=O)n1", "note": "[Cytarabine]", "growth": "0.552 ± 0.051"}
{"molecule": "C/C(=C(\\CCOP(=O)(O)O)SC(=O)c1ccccc1)N(C=O)Cc1cnc(C)nc1N", "note": "[Benfotiamine]", "growth": "0.502 ± 0.11"}
{"molecule": "CN(C)CCCN1c2ccccc2Sc2ccc(Cl)cc21", "note": "[Chlorpromazine hydrochloride]", "growth": "0.105 ± 0.046"}
{"molecule": "CCCOc1cc(N)ccc1C(=O)OCCN(CC)CC", "note": "[Propoxycaine hydrochloride]", "growth": "0.487 ± 0.08"}
{"molecule": "Clc1ccc(C(Cn2ccnc2)OCc2ccsc2Cl)c(Cl)c1", "note": "(stereo not given) [Tioconazole]", "growth": "0.0501 ± 0.00075"}
{"molecule": "Cc1cccn2c(=O)c(-c3nnn[nH]3)cnc12", "note": "[Pemirolast potassium]", "growth": "0.49 ± 0.067"}
{"molecule": "C[C@@H]1C[C@H]2[C@@H]3CCC4=CC(=O)C=C[C@]4(C)[C@@]3(Cl)[C@@H](O)C[C@]2(C)[C@@]1(OC(=O)c1ccco1)C(=O)CCl", "note": "[Mometasone furoate]", "growth": "0.498 ± 0.036"}
{"molecule": "CCCC(CCC)C(=O)O", "note": "[Valproic acid]", "growth": "0.478 ± 0.035"}
{"molecule": "Cc1cc2c(cc1S(N)(=O)=O)S(=O)(=O)CCC2", "note": "[Meticrane]", "growth": "0.423 ± 0.008"}
{"molecule": "C[C@H](N)[C@H](O)c1cccc(O)c1", "note": "[Metaraminol bitartrate]", "growth": "0.573 ± 0.076"}
{"molecule": "CC(C)(O)c1ccccc1CC[C@@H](SCC1(CC(=O)O)CC1)c1cccc(/C=C/c2ccc3ccc(Cl)cc3n2)c1", "note": "[Montelukast]", "growth": "0.566 ± 0.061"}
{"molecule": "CC[C@@]1(O)C(=O)OCc2c1cc1n(c2=O)Cc2cc3c(CN(C)C)c(O)ccc3nc2-1", "note": "[Topotecan]", "growth": "0.483 ± 0.024"}
{"molecule": "CN(C)CCC=C1c2ccccc2CCc2ccccc21", "note": "[Amitryptiline hydrochloride]", "growth": "0.476 ± 0.0078"}
{"molecule": "CCCCOc1cc(C(=O)OCCN(CC)CC)ccc1N", "note": "[Benoxinate hydrochloride]", "growth": "0.476 ± 0.024"}
{"molecule": "CC(C)/N=c1\\cc2n(-c3ccc(Cl)cc3)c3ccccc3nc-2cc1Nc1ccc(Cl)cc1", "note": "[Clofazimine]", "growth": "0.154 ± 0.012"}
{"molecule": "NC(=O)c1ncn([C@@H]2O[C@H](CO)[C@@H](O)[C@H]2O)n1", "note": "[Ribavirin]", "growth": "0.54 ± 0.043"}
{"molecule": "CCc1cc(Cl)c(OC)c(C(=O)NC[C@@H]2CCCN2CC)c1O", "note": "[S(-)Eticlopride hydrochloride]", "growth": "0.567 ± 0.012"}
{"molecule": "CN1CCN(c2c(F)cc3c(=O)c(C(=O)O)cn(CCF)c3c2F)CC1", "note": "[Fleroxacin]", "growth": "0.0565 ± 0.002"}
{"molecule": "COc1ccc2cc([C@H](C)C(=O)O)ccc2c1", "note": "[Naproxen]", "growth": "0.5599 ± 0.0025"}
{"molecule": "COc1c(O[C@@H]2O[C@H](CO)[C@@H](O)[C@H](O)[C@H]2O)cc2c(c1OC)-c1ccc(SC)c(=O)cc1[C@@H](NC(C)=O)CC2", "note": "[Thiocolchicoside]", "growth": "0.51 ± 0.076"}
{"molecule": "CCC[C@H](N[C@@H](C)C(=O)N1[C@H](C(=O)O)C[C@@H]2CCCC[C@@H]21)C(=O)OCC", "note": "[Perindopril]", "growth": "0.555 ± 0.1"}
{"molecule": "Cc1cc(-c2ccccc2)nnc1NCCN1CCOCC1", "note": "[Minaprine dihydrochloride]", "growth": "0.498 ± 0.045"}
{"molecule": "O=C(O)c1ccccc1OP(=O)(O)O", "note": "[Fosfosal]", "growth": "0.561 ± 0.049"}
{"molecule": "CC(=O)Oc1ccccc1C(=O)Nc1ncc([N+](=O)[O-])s1", "note": "[Nitazoxanide]", "growth": "0.0524 ± 0.0014"}
{"molecule": "CC(=O)[C@H]1CC[C@H]2[C@@H]3CCC4=CC(=O)CC[C@]4(C)[C@H]3CC[C@]12C", "note": "[Progesterone]", "growth": "0.101 ± 0.0049"}
{"molecule": "Cn1ccnc1S", "note": "[Methimazole]", "growth": "0.57 ± 0.026"}
{"molecule": "CCN(CC)CCOC(=O)c1ccc(N)cc1", "note": "[Procaine hydrochloride]", "growth": "0.52 ± 0.05"}
